Assay outcomes: PubChem BioAssay, Paczesny and Yang Labs, IUPUI and University of Michigan
ST2 IL33 inh – inhibitors of human ST2 (IL1RL1) binding to IL-33; Q01638; AID 1259354; AlphaLISA ST2-Fc/biotin-IL-33 interaction, 1 h; inhibition, % for hits at 17 µM; 78,000 compounds, 2.3% hits; in the data active = inhibition above about 30%
Target sequence (Q01638 whole entry, looked up): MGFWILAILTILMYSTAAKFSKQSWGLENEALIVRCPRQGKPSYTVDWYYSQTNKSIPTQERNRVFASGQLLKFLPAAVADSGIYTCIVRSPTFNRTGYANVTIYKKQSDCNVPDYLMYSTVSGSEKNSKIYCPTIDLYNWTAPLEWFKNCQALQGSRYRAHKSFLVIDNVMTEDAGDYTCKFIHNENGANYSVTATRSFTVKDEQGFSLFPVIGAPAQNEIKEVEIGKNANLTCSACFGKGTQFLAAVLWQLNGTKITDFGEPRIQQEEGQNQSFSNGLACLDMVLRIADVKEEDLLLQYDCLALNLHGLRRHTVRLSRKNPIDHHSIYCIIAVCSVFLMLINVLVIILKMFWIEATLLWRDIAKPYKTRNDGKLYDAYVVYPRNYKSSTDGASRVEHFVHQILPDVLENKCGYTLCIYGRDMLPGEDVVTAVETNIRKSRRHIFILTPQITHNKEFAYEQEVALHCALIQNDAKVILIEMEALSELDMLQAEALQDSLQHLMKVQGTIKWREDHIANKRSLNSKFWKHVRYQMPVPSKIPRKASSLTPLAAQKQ
* hit, by the source's call; i = inactive. Many of the other results were omitted from the sample, so hits are more common in it than they were.

SMILES	ST2 IL33 inh
Cc1ccc2[nH]c3c(c2c1)CN(C(=O)C1CCCN(CC(N)=O)C1)CC3 (centres undefined)	i
Cc1ccn2cc(-c3ccc(Cl)cc3)nc2c1	i
COc1ccc(-c2noc([C@@H]3C[C@H](NC(=O)CCC(=O)O)CN3C)n2)cc1	30.0%*
O=C1OC(c2cccc(I)c2)=N/C1=C\c1ccc(Br)cc1	i
Cc1cc(N2N=C(c3ccccc3)CC2=O)nc(-c2ccccc2O)n1	31.0%*
O=S(=O)(c1ccc(Br)s1)N1CCCN(Cc2ccccc2)CC1	i
COCc1ccc(C(=O)NCc2ccc3c(c2)n(C)c(=O)n3C)o1	i
COc1ccc(CSc2nnc3nc(C)cc(C)n23)cc1	i
CC(C)C1CN(C(=O)c2cccc(-n3cnnc3)n2)CCC(=O)N1CC1CC1 (centres undefined)	i
c1cncc(CN(Cc2ccnc3ccccc23)CC2CCN(C3CCCC3)CC2)c1	i
CC(=O)c1c(OC(=O)c2ccccc2Cl)ccc2c(C)cc(=O)oc12	i
O=C(Nc1nccs1)c1ccc2snnc2c1	i
COc1ccc(-c2cc(C(F)(F)F)nc(NCc3ccco3)n2)cc1	i
CC(C)c1ccc(/C=C2/SC(=Nc3ccccc3)NC2=O)cc1	37.0%*
O=C(NC1CC1)C1CCC(=O)N1Cc1ccc(F)cc1 (centres undefined)	i
COc1cc2c3c(c1)C(C)=CC(C)(C)N3C(=O)C2=O	70.0%*
CN1C(=O)CC(C(=O)Nc2ccccc2F)SC1=Nc1ccc(Br)cc1 (centres undefined)	i
COc1ccc(Nc2cc(C)nc(-c3ccccc3)n2)cc1	i
O=C(Cn1c(=O)n(-c2ccc(F)cc2F)c(=O)c2sccc21)OCc1ccccc1	i
c1cn(-c2ccc(-c3noc([C@@H]4CCCN4)n3)cn2)cn1	i
CCC(c1ccccc1)c1nc(-c2cccc([N+](=O)[O-])c2)no1 (centres undefined)	30.0%*
O=[N+]([O-])c1cccc(C=Nc2ccc(F)cc2)c1O	i
COc1ccc(CNc2ccccc2[N+](=O)[O-])cc1	38.0%*
N#C/C(=C\c1cccc([N+](=O)[O-])c1)c1nc(-c2ccc3c(c2)OCO3)cs1	i
Brc1ccc(-c2cn3ccc4ccccc4c3n2)cc1	i
SMILES	ST2 IL33 inh
CCCOc1ccc(N2CC(C(=O)Nc3ccc(Cl)cc3Cl)CC2=O)cc1 (centres undefined)	i
Cc1cc(OCC(O)CNC2CCSCC2)ccc1Cl (centres undefined)	i
N#Cc1cc([N+](=O)[O-])cnc1Sc1ccccc1	32.0%*
CCOc1cc(/C=C2/Sc3ccccc3C2=O)ccc1O	59.0%*
COc1ccc(C(=O)Nc2cccc(-c3nc4cc(C)ccc4o3)c2)cc1[N+](=O)[O-]	i
COc1ccccc1N1CCN(Cc2cc(I)c(O)c(OC)c2)CC1	i
COc1ccc(N=Cc2c(O)cc(C)c(Cl)c2C)cc1	43.0%*
COc1cccc(-n2cc(CNc3nc(N(C)C)nc4c3CCNC4)cn2)c1	i
CC(C)(O)C#Cc1cccc(C(=O)NCC[C@@H]2C[C@@H]3C=C[C@H]2C3)c1	i
CC(=O)NC(=O)c1cc2cc(Br)ccc2oc1=Nc1cccc(F)c1	i
O=C(NCc1ccco1)c1cccc(Cl)c1Cl	i
C=CCN1C(=O)/C(=C/c2ccccc2)SC1=Nc1cccc([N+](=O)[O-])c1	47.0%*
Clc1ccc(-c2nnc3n2N=C(c2cccs2)CS3)c(Cl)c1	i
O=[N+]([O-])c1cccc2ccc(N3CCCCC3)nc12	30.0%*
Nc1ccc(S(=O)(=O)Nc2nccc(/C=C/c3cccc(Cl)c3)n2)cc1	i
O=C(Nc1cccc([N+](=O)[O-])c1)c1ccccc1Cl	i
COc1ccc2nc(C)cc(Nc3ccc(N(C)C)cc3)c2c1	52.0%*
CN(C)c1nc2ncnc(SCC(=O)Nc3ccccc3Cl)c2s1	i
CC1CCN(S(=O)(=O)c2ccc3[nH]c(=O)oc3c2)CC1	i
Cc1ccc(NC(=O)Cn2c(C)nc3ccccc32)cc1	i
CC(=O)NC(=O)c1cc2cc(Br)ccc2oc1=Nc1ccccc1F	i
CCc1cccc(NC(=O)c2ccccc2Br)c1	i
O=C(NCc1ccc2c(c1)OCO2)c1cccn2c(=O)c3cc4ccccc4cc3nc12	i
COC(=O)Cc1cnc(NC(=O)CN2CCCCC2c2cccnc2)s1 (centres undefined)	i
O=C(NC[C@H]1O[C@@H](CO)[C@@H](O)[C@H]1N1CCN(c2ccccc2)CC1)c1ccc(F)c(Cl)c1	i
SMILES	ST2 IL33 inh
Cc1ccc2[nH]c(C(=O)O)c(-c3c(-c4ccccc4)ncn3CCCO)c2c1	i
Cc1cc(Br)ccc1OCC(=O)NC1CC(C)(C)NC(C)(C)C1	i
O=C(CSc1nc2c([nH]c3ccccc32)c(=O)n1-c1cccc(Cl)c1)N1CCOCC1	35.0%*
O=S(=O)(Nc1ccc(Cl)cc1)c1cccc2cccnc12	i
O=C1CCC(C(=O)N2CC=C(c3ccccc3)CC2)CN1CCc1ccccn1 (centres undefined)	i
COC(CN(C(C)=O)C1CCCc2c1[nH]c1ccc(C)cc21)OC (centres undefined)	i
Cc1cccc(C(=O)Nc2ccc(Cl)cc2)c1	i
Cc1cccc(C2=N/C(=C\c3sccc3C)C(=O)O2)c1	37.0%*
COc1ccccc1Nc1nc(-c2ccc(F)cc2)cs1	i
Cc1ccc2c(c1)N(C(C)C(=O)NC1CC1)C(=O)CO2 (centres undefined)	i
CC(C)CCSc1nc(O)cc(=O)[nH]1	i
CN(C)CCN1CN(CCN(C)C)CN(CCN(C)C)C1	i
COc1ccc(CC(=O)N2CC[C@@H](CC(=O)O)[C@@H](CCN3CCN(c4ccccn4)CC3)C2)cc1	i
CN(C)c1ccc(/C=c2\sc3nnc(-c4ccccc4Cl)n3c2=O)cc1	i
Clc1ccc(OC2=C(c3ccccc3)N3CCN=C3S2)cc1	45.0%*
CCOc1ccc(CN2CCc3ccccc3C2)cc1	i
CC1CCCN(CC(O)COc2ccc(C3CCCCC3)cc2)C1 (centres undefined)	i
CN1C[C@@H](NC(=O)NCc2ccccc2)C[C@H]1c1nc(-c2ccccc2)no1	i
CCc1ccc(S(=O)(=O)N=C2C=C(Nc3ccccc3OC)C(=O)c3ccccc32)cc1	95.0%*
Cc1ccc(NC(=O)c2ccc(Cl)cc2Cl)cc1[N+](=O)[O-]	i
Cc1cccc(C2C3=C(Nc4c2c(=O)n(C)c(=O)n4C)c2ccccc2C3=O)c1 (centres undefined)	i
CCN1C(=O)N(CCc2ccccc2)C2(CCN(CCc3ccccc3)CC2)C1=O	33.0%*
Nc1nnc(-c2ccccc2)o1	i
CCOC(=O)c1nn(CC2CC2)c2c1CN(C(=O)C(C)Oc1ccc(Cl)cc1C)CC2 (centres undefined)	i
O=C(NC[C@H]1O[C@@H](CO)[C@@H](O)[C@H]1N1CCN(c2ccccc2)CC1)N1CCOCC1	i
O=c1/c(=C\c2cccc([N+](=O)[O-])c2)sc2nc3ccccc3n12	i
COc1ccc(C2=N/C(=C\c3cccc(OC)c3OC)C(=O)O2)cc1[N+](=O)[O-]	i
CSCCOc1nc2c(c(=O)n(C)c(=O)n2C)n1Cc1ccccc1Cl	i
CC(C)(C)NC(=O)C1CCCN1S(=O)(=O)c1cccc2nsnc12 (centres undefined)	i
